Among the test systems are HCT-15 colon; HT29 colon; SNB-75 CNS; SNB-19 CNS; U251 CNS; PC-3 prostate; SK-MEL-5 melanoma; UACC-62 melanoma; LOX IMVI melanoma; SK-MEL-28 melanoma; SK-MEL-2 melanoma; EKVX NSCLC; SN12C renal; UO-31 renal; TK-10 renal; ACHN renal; CAKI-1 renal; A498 renal; CCRF-CEM leukemia; MOLT-4 leukemia.
Common to all, as to test: NCI-60 one-dose screen, 48 h (100 = growth as untreated, 0 = no growth, -100 = all killed)
Holding throughout (details): 10 µM unless noted

Compounds without any hit were thinned out: in the full panel of roughly 83,000, 20% have a hit.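 96-well plates, one dose, 48 hours. Percent growth reported; active if below 10.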 A number with no mark means an inactive call. Activity calls are given as the source filed them.

`O=C1c2ccccc2C23C(=C(c4cncnc4)c4ccccc42)CCCN13` (stereo not given): the growth was 104% with HCT-15 colon; 101% in the assay on HT29 colon; 85.3% in the assay with SNB-75 CNS; 93.4% in the assay with SNB-19 CNS; 102% with U251 CNS; 88.8% in the assay on PC-3 prostate. In addition, the growth with SK-MEL-5 melanoma was 98.7%; in the assay on UACC-62 melanoma, 88.2%; in the assay on LOX IMVI melanoma, 76.1%; with SK-MEL-28 melanoma, 101%; in the assay on SK-MEL-2 melanoma, 106%; with EKVX NSCLC, 100%. In addition, the growth was 96.4% in the assay with SN12C renal; 85.6% in the assay with UO-31 renal; 97% in the assay on TK-10 renal; 99.2% in the assay on ACHN renal; 78.5% with CAKI-1 renal; 96.4% with A498 renal. Besides, the growth in the assay on CCRF-CEM leukemia was 102%; in the assay with MOLT-4 leukemia, 107%.

For `O=c1c2cc(-c3ccc(F)cc3F)ccc2n(O)c(=O)n1-c1cccc(C(F)(F)F)c1`, the growth in the assay with HCT-15 colon is 10.5%; in the assay on HT29 colon, 62.9%; in the assay on SNB-75 CNS, -19.4% (active); with SNB-19 CNS it was 10.5%; in the assay on U251 CNS it was 5.79% (active); in the assay with PC-3 prostate, -0.871% (active). For the same compound, the growth in the assay on SK-MEL-5 melanoma is -59.7% (active); in the assay with UACC-62 melanoma, -0.381% (active); with LOX IMVI melanoma, 12.5%; in the assay with SK-MEL-28 melanoma, 27.2%; in the assay on SK-MEL-2 melanoma it was -34.3% (active); in the assay on EKVX NSCLC, 4.46% (active). In addition, the growth was 0.105% (active) in the assay with SN12C renal; 8% (active) in the assay on UO-31 renal; 1.66% (active) with TK-10 renal; 0.899% (active) in the assay with ACHN renal; -16.4% (active) with CAKI-1 renal; -22.4% (active) in the assay on A498 renal. Moreover, the values for the growth in the assay on CCRF-CEM leukemia and in the assay on MOLT-4 leukemia were 15.2% and 0.581% (active), respectively.

For the compound `C=C(C)[C@@H]1CC[C@]2(COCCCNCCCN)CC[C@]3(C)[C@H](CC[C@@H]4[C@@]5(C)CC[C@H](O)C(C)(C)[C@@H]5CC[C@]43C)[C@@H]12`, the growth is -78% (active) in the assay on HCT-15 colon; -62.6% (active) in the assay with HT29 colon; -86.6% (active) in the assay on SNB-75 CNS; -91% (active) with SNB-19 CNS; -73.4% (active) in the assay with U251 CNS; -74.4% (active) with PC-3 prostate. The growth was -63.5% (active) in the assay with SK-MEL-5 melanoma; -89.6% (active) in the assay on UACC-62 melanoma; -80.7% (active) with LOX IMVI melanoma; -92.8% (active) in the assay with SK-MEL-28 melanoma; 99.1% in the assay with SK-MEL-2 melanoma; -84.2% (active) in the assay with EKVX NSCLC. The growth with SN12C renal was -78.8% (active); in the assay with UO-31 renal, -93% (active); with TK-10 renal it was -85.5% (active); with ACHN renal, -98.6% (active); in the assay with CAKI-1 renal it was -85.6% (active); with A498 renal it was -16.1% (active). Also, the growth in the assay on CCRF-CEM leukemia is -40.2% (active); in the assay on MOLT-4 leukemia, -34.5% (active).

On to `CN1CCN(c2ccc(C(=O)/C=C/c3cc(F)cc(C(F)(F)F)c3)cc2)CC1`, for which the growth is 27.5% in the assay with HCT-15 colon; 15.9% with HT29 colon; 59.9% in the assay with SNB-75 CNS; 81.7% with SNB-19 CNS; 51.4% in the assay on U251 CNS; 60.2% in the assay with PC-3 prostate. In addition, the growth is 71.3% in the assay on SK-MEL-5 melanoma; 82.8% with UACC-62 melanoma; 7.73% (active) with LOX IMVI melanoma; 96.3% with SK-MEL-28 melanoma; 117% in the assay with SK-MEL-2 melanoma; 88.9% in the assay on EKVX NSCLC. In addition, the growth with SN12C renal was 75.7%; with UO-31 renal it was 53.3%; in the assay with TK-10 renal, 144%; in the assay with ACHN renal it was 67.9%; in the assay with CAKI-1 renal, 51.5%; in the assay on A498 renal it was 96.9%. Also, the growth in the assay on CCRF-CEM leukemia is 14.1%; in the assay on MOLT-4 leukemia, 46.8%.

With `N#Cc1c(-c2cccs2)cc(-c2cnccn2)nc1SCC(=O)N/N=C/c1ccc(Cl)cc1`, the growth in the assay on HCT-15 colon was 98.5%; with HT29 colon, 104%; with SNB-75 CNS it was 95.8%; with SNB-19 CNS it was 105%; in the assay with U251 CNS it was 100%; with PC-3 prostate it was 93.9%. For the same compound, the growth was 101% in the assay on SK-MEL-5 melanoma; 91.3% in the assay on UACC-62 melanoma; 92% in the assay with LOX IMVI melanoma; 110% in the assay with SK-MEL-28 melanoma; 121% in the assay with SK-MEL-2 melanoma; 93.5% with EKVX NSCLC. The growth was 104% in the assay on SN12C renal; 92.6% with UO-31 renal; 130% in the assay on TK-10 renal; 102% in the assay with ACHN renal; 90.8% in the assay on CAKI-1 renal; 87.1% in the assay on A498 renal. Also, the growth with CCRF-CEM leukemia is 87.6%; in the assay on MOLT-4 leukemia it was 102%.

With `C/C(=N/N)c1nnn(-c2ccc(Br)cc2)c1C`, the growth is 103% in the assay on HCT-15 colon; 106% in the assay with HT29 colon; 98.1% in the assay on SNB-75 CNS; 97.9% in the assay on SNB-19 CNS; 98.6% in the assay with U251 CNS; 95.8% with PC-3 prostate. The growth with SK-MEL-5 melanoma is 99.6%; with UACC-62 melanoma, 98.1%; with LOX IMVI melanoma it was 86.2%; with SK-MEL-28 melanoma it was 99.2%; with SK-MEL-2 melanoma it was 112%; with EKVX NSCLC it was 99.5%. For the same compound, the growth is 91% in the assay with SN12C renal; 79.7% with UO-31 renal; 98.1% with TK-10 renal; 101% in the assay with ACHN renal; 91.6% in the assay on CAKI-1 renal; 93.3% in the assay with A498 renal. Also, the growth in the assay with CCRF-CEM leukemia was 109%; with MOLT-4 leukemia, 93.6%.

As for `CC(C)(O)c1cncc(-c2ccc3ncc(C#N)c(N4CCc5cc(F)c(Cl)cc54)c3c2)c1`, the growth in the assay on HCT-15 colon was 9.91% (active); in the assay on HT29 colon it was 9.96% (active); with SNB-75 CNS it was -12.6% (active); in the assay on SNB-19 CNS, 11.2%; in the assay on U251 CNS it was 20.1%; in the assay with PC-3 prostate it was 11.9%. In addition, the growth was -22.4% (active) in the assay on SK-MEL-5 melanoma; -7.62% (active) in the assay on UACC-62 melanoma; 5.41% (active) in the assay with LOX IMVI melanoma; 9.63% (active) in the assay on SK-MEL-28 melanoma; -5.06% (active) in the assay with SK-MEL-2 melanoma; -10.5% (active) with EKVX NSCLC. Further, the growth in the assay with SN12C renal is 17.1%; with UO-31 renal it was -2.66% (active); with TK-10 renal, 14.3%; in the assay on ACHN renal, 6.6% (active); with CAKI-1 renal, 0.608% (active); in the assay with A498 renal it was -18.3% (active). Besides, the growth is 20.5% in the assay on CCRF-CEM leukemia and 5.17% (active) in the assay with MOLT-4 leukemia.

Regarding `C=CCSC1=NC2C(N(CC)C(=O)N2CC)N1/N=C/C=C/c1ccccc1OC` (stereo not given), the growth with HCT-15 colon was 50.8%; in the assay on HT29 colon, 70.3%; in the assay with SNB-75 CNS it was 70.7%; with SNB-19 CNS, 79.9%; in the assay on U251 CNS, 74.2%; in the assay with PC-3 prostate, 62.4%. Also, the growth in the assay with SK-MEL-5 melanoma was 65.5%; in the assay on UACC-62 melanoma it was 54.6%; in the assay on LOX IMVI melanoma, 68.9%; with SK-MEL-28 melanoma, 84.3%; in the assay on SK-MEL-2 melanoma, 98.7%; in the assay with EKVX NSCLC, 83.7%. Further, the growth in the assay with SN12C renal is 97.5%; in the assay with UO-31 renal, 68.3%; with TK-10 renal it was 122%; in the assay on ACHN renal, 74.7%; in the assay with CAKI-1 renal, 49.5%; in the assay on A498 renal, 55.1%. Further, the growth in the assay with CCRF-CEM leukemia was 63.5%; in the assay with MOLT-4 leukemia, 70.6%.

Values taken from PubChem BioAssay (NCI).
